Among the data in PubChem BioAssay (EPA / NIEHS) are outcome and AC50 values, retold here.

Where “and” joins values, the source holds several entries; their conditions need not be identical. Equal entries are not always repeated. Inconclusive results are not listed. Where a structure was tested more than once in an assay, its records may differ in their call. Calls of active or inactive are those of the source. The calls were made as follows, unless noted: active = hit-call score of the fitted dose curve at least 0.9, where 1 is the maximum; inactive = score below 0.9.

The nature of test [1]: CCTE_Shafer_MEA_acute_per_burst_spike_number_mean: CCTE's Neural Acute Assay for Average Number of Spikes Per Burst, Shafer Lab (AID 2284015).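 Also: hits are decreases in mean spikes per burst versus baseline.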 The procedure, abridged: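 We recorded spontaneous network firing of rat cortical neurons for 40 min before and 40 min during exposure to compound at 0.03-40 uM, at 37 C. Spikes were detected adaptively at 8x rms noise, and the change in average spikes per burst was fitted against DMSO.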

Test [2] is described as follows: CCTE_Shafer_MEA_acute_interburst_interval_mean: CCTE's Neural Acute Assay for Mean Interburst Interval, Shafer Lab (AID 2284016).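 Also: percent change of mean interburst interval versus each well's own pre-dose baseline; curves fitted for decrease in interburst interval relative to DMSO.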 The procedure, abridged:
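MEA recording of spontaneous network bursting in primary rat cortical cultures; mean interburst interval was compared before and after a 40-min compound exposure (0.03-40 uM) and expressed as percent change, relative to DMSO.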

A short description of test [3]: CCTE_Shafer_MEA_acute_burst_percentage_mean: CCTE's Neural Acute Assay for Percentage of Spikes in a Burst, Shafer Lab (AID 2284017).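 As to AC50: curve fitted for loss of signal so potency reflects decreased burst percentage.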 In a few lines: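 Compounds were tested at 0.03-40 uM on primary rat cortical neuron networks grown over microelectrodes, with at least three wells per compound. Spontaneous firing was recorded for 40 min before and 40 min after dosing, and the change in burst percentage was computed per well.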

Test [4] in a line: CCTE_Shafer_MEA_acute_per_network_burst_spike_number_mean: CCTE's Neural Acute Assay for Average Number of Spikes in a Network Burst, Shafer Lab (AID 2284019). In a few lines:
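Rat cortical cultures, DIV 13/15; spike threshold 8x rms noise, 300-5000 Hz band-pass, 12.5 kHz sampling; wells need >/= 10 active electrodes. Compound 0.03-40 uM, 40 min, 37 C; % change vs own baseline, DMSO negative control.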

The nature of test [5]: CCTE_Shafer_MEA_acute_per_network_burst_spike_number_std: CCTE's Neural Acute Assay for Standard Deviation of Number of Spikes in a Network Burst, Shafer Lab (AID 2284020).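 Also: fitted for decrease in spike-number SD versus DMSO so actives lower it.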 In a few lines:
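Rat cortical cultures, DIV 13/15, 37 C; 20-min stabilisation, 40-min baseline, compound 0.03-40 uM, 40-min re-record. Spikes detected at 8x rms noise (300-5000 Hz band-pass). Readout: % change from baseline in per-burst spike-number SD.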

Test [6] is described as follows: CCTE_Shafer_MEA_acute_network_burst_percentage: CCTE's Neural Acute Assay for Percentage of Network Bursts, Shafer Lab (AID 2284022).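 Also: curves fitted for loss so actives lower network burst percentage.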 The procedure, abridged:
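Network burst percentage (spikes in network bursts divided by total spikes) recorded at 37 C over 40 min baseline and 40 min after compound, 0.03-40 uM, in rat cortical cultures at DIV 13 or 15. Analysed as percent change from baseline versus DMSO.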

The nature of test [7]: CCTE_Shafer_MEA_acute_cross_correlation_area: CCTE's Neural Acute Assay for Area of Cross Correlation, Shafer Lab (AID 2284024).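 Also: rat primary cortical neuron networks on 48-well MEA at DIV 13 or 15 with 40 min exposure; area under pooled inter-electrode spike cross-correlation near zero lag as percent change from own baseline; curves fitted for loss of cross-correlation area so actives lower synchrony.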 In a few lines: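 Percent change in well-wide cross-correlation area (window around zero lag) between 40 min baseline and 40 min post-compound recordings, 37 C; rat cortical cultures on MEA at DIV 13 or 15, dosed 0.03-40 uM, wells needing >/= 10 active electrodes.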

Test [8] can be described thus: CCTE_Shafer_MEA_acute_cross_correlation_HWHM: CCTE's Neural Acute Assay for Cross Correlation at Half Width at Half Maximum, Shafer Lab (AID 2284026).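 Also: percent change per well from pre-dose baseline in spike cross-correlogram half width; hits are a decrease in cross-correlogram half width relative to DMSO.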 The procedure, abridged:
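Per-well percent change in cross-correlogram half width at half maximum, derived from 40-min recordings before and after compound (0.03-40 uM) at 37 C. Cultures were rat cortical neurons, DIV 13 or 15, with adaptive spike detection at 8x rms.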

Test [9] can be described thus: CCTE_Shafer_MEA_acute_synchrony_index: CCTE's Neural Acute Assay for Synchrony, Shafer Lab (AID 2284027).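 Also: network synchrony index of spontaneous spiking in primary rat cortical neurons on MEAs; fitted for loss of signal so actives lower synchrony relative to DMSO.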 In a few lines: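 Plates equilibrated 20 min at 37 C, baseline recorded 40 min, compound (0.03-40 uM) added, then 40 min more recorded. Cells: primary rat cortical neurons, DIV 13 or 15. Per-well synchrony index change analysed in negative direction against DMSO.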

The nature of test [10]: CCTE_Deisenroth_AIME_384WELL_CTox_Active: Cytotoxicity Assessment (CTOX) in CCTE's 384-well Estrogen Receptor Transactivation Assay with AIME metabolic competence (metabolism positive), Deisenroth Lab (AID 2284037; active = hit-call score of the fitted dose curve at least 0.9, where 1 is the maximum;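 also: chemicals first conditioned 2 h by alginate-bound induced rat liver S9 before cells; activity means signal loss indicating cell death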). The procedure, abridged: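 Chemicals pre-incubated 2 hours with alginate-immobilised phenobarbital/beta-naphthoflavone-induced male Sprague Dawley rat liver S9, then conditioned medium applied 24 hour to VM7Luc4E2 cells. Viability by fluorogenic protease substrate; 10-point series 0.002 - 200 uM.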

Test [11] is described as follows: CCTE_Deisenroth_AIME_384WELL_CTox_Inactive: Cytotoxicity Assessment (CTOX) in CCTE's 384-well Estrogen Receptor Transactivation Assay without AIME metabolic competence (metabolism negative), Deisenroth Lab (AID 2284039; active = hit-call score of the fitted dose curve at least 0.9, where 1 is the maximum;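 also: cell viability via live-cell protease substrate cleaved to fluorescent probe; cells exposed 24 h to medium preincubated 2 h with alginate-water beads without S9; loss of fluorescence signal means loss of viability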). The procedure, abridged: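 Fluorescence from a live-cell protease substrate, read after 24 h in VM7Luc4E2 cells, indicated viability. Test medium came from a 2 h AIME step without hepatic S9 (alginate-water microspheres); concentrations spanned 0.002 - 200 uM, single technical replicate per run.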

A short description of test [12]: CCTE_Shafer_MEA_dev_firing_rate_mean: CCTE's Neural Network Formation Assay for Mean Firing Rate, Shafer Lab (AID 2284031).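 As to AC50: curve fitted for loss of firing so AC50 reflects decreased mean firing rate.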 The procedure, abridged:
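Steps: seed rat cortical cells (1.5 x 10^5/well) with laminin on PEI-coated MEA; dose day 0; record DIV 5/7/9/12, full media and compound exchange after DIV 5 and 9 recordings; compute well-mean firing rate AUC.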

Test [13] in a line: CCTE_Shafer_MEA_dev_per_burst_spike_percent: CCTE's Neural Network Formation Assay for Percent of Spikes in a Burst, Shafer Lab (AID 2284032).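 As to AC50: fitted as a decrease in burst spike percentage below DMSO baseline.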 The procedure, abridged: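 Value is trapezoidal AUC over recordings on days 5, 7, 9 and 12 of the well-mean fraction of spikes falling in single-electrode bursts; rat cortical cultures exposed continuously from plating, treatment renewed DIV 5 and 9, fitted downward against DMSO.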

The nature of test [14]: CCTE_Shafer_MEA_dev_active_electrodes_number: CCTE's Neural Network Formation Assay for Number of Active Electrodes, Shafer Lab (AID 2284040; active = hit-call score of the fitted dose curve at least 0.9, where 1 is the maximum;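 as to AC50: potency for loss of active electrodes versus DMSO so lower counts are hits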). The procedure, abridged:
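Counts electrodes per well firing at least 5 spikes/min, recorded on days 5, 7, 9 and 12 in rat cortical cultures dosed continuously from plating (treatment refreshed DIV 5, 9). Value is the area under the curve over recordings, fitted downward relative to DMSO.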

Test [15] in a line: CCTE_Shafer_MEA_dev_burst_rate: CCTE's Neural Network Formation Assay for Burst Rate, Shafer Lab (AID 2284042).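 As to AC50: potency for loss of burst rate below DMSO control.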 The procedure, abridged: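 Developmental network assay measuring how 12-day exposure of rat cortical neuron cultures alters bursting on extracellular MEA recordings. Values are AUC of well-mean burst rate across four recording days, relative to DMSO vehicle.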
Test [16] in a line: CCTE_Shafer_MEA_dev_bursting_electrodes_number: CCTE's Neural Network Formation Assay for Number of Bursting Electrodes, Shafer Lab (AID 2284043; active = hit-call score of the fitted dose curve at least 0.9, where 1 is the maximum;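 as to AC50: potency is for loss of bursting electrodes relative to DMSO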). In a few lines:
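Rat cortical primary neurons, 48-well MEA, 16 electrodes/well; dosing DIV 0–12, re-dosed with full media change DIV 5, 9. Recordings DIV 5/7/9/12, AxIS adaptive spike detector; bursting electrode = ≥1 burst/2 min. AUC across days; loss of signal vs DMSO.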

A short description of test [17]: CCTE_Shafer_MEA_dev_per_burst_interspike_interval: CCTE's Neural Network Formation Assay for Burst Interspike Interval, Shafer Lab (AID 2284044).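 As to AC50: potency for a decrease of within-burst interspike interval below DMSO level.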 The procedure, abridged:
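Mean interspike interval within single-electrode bursts, averaged over bursting electrodes, from rat cortical cultures on MEA plates recorded on days 5, 7, 9 and 12. Continuous compound exposure from plating; trapezoidal AUC fitted downward relative to DMSO.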

Regarding `O=C(O)c1cc(Oc2ccc(C(F)(F)F)cc2Cl)ccc1[N+](=O)[O-]`, the compound was called inactive in [1], in test [2], in [3], in test [4], in test [5] and in test [6]. Also, the call in test [7], in test [8], in test [9], in test [10] and in test [11] was inactive.
`S=C1NCCN1`: the compound was called inactive in test [12], in test [13], in test [15], in [16] and in test [17]. In test [14], the AC50 was 3.82 µM (active).
Consider `CCCSP(=O)(OCC)SCCC`, for which the compound was classed as inactive in test [12], in [15] and in [17]. Also, the AC50 in [13] was 50 µM (active) and 50.5 µM (active); in [14], 27.9 µM (active) and 50.5 µM (active); in test [16] it was 24.9 µM (active) and 22.7 µM (active).
In the case of `COc1ccc(C(=CC(=O)N2CCOCC2)c2ccc(Cl)cc2)cc1OC`, the result in test [10] and in test [11] was inactive.
As to `CNC(=O)ON=C(SC)C(=O)N(C)C`, the result in test [1], in [2], in test [3], in [4], in [5] and in [6] was inactive. Also, the call in test [8] and in test [9] was inactive.
Take `COP(=O)(OC)OC(Br)C(Cl)(Cl)Br` (configuration not stated): the half-maximal activity concentration (AC50) in test [12] is 7.31 µM (active) and 13 µM (active); in test [13], 7.85 µM (active) and 19.1 µM (active); in [14], 7.62 µM (active) and 14.8 µM (active); in test [15] it was 7.93 µM (active) and 13.3 µM (active); in [16], 6.36 µM (active) and 12.9 µM (active); in [17] it was 9.62 µM (active) and 16 µM (active).
In the case of `CCOP(=O)(NC(C)C)Oc1ccc(SC)c(C)c1` (configuration not stated), the result in test [1], in test [2], in test [4], in [5], in [6] and in test [7] was inactive. The compound was called inactive in [9], in [12], in test [13], in [11], in test [14] and in test [15]. In addition, the call in [16] and in test [17] was inactive. The AC50 in test [3] was 30.2 µM (active); in test [12] it was 22 µM (active); in [13], 40.7 µM (active); in test [14], 33.4 µM (active); in test [15], 40.1 µM (active); in test [16] it was 32.3 µM (active).
For `Nc1nc(N)nc(NC2CC2)n1`, the call in test [10] and in test [11] was inactive.
For the compound `CC(COc1ccc(Oc2ccccc2)cc1)Oc1ccccn1` (configuration not stated), the AC50 was 10.2 µM (active) in [1]; 10.3 µM (active) in test [3]; 10.1 µM (active) in test [5]; 32.7 µM (active) in [6]; 8.8 µM (active) in [8]; 20 µM (active) in [9]. Further, the call in [2], in [4], in test [7], in test [10] and in [11] was inactive.
